Potency and outcome data for 60 molecules are collected here from PubChem BioAssay (Tox21).

Results filed as inconclusive are left out. Calls of active or inactive are those of the source. Calls come from the whole dose curve.

Assay [1] deals with Acetylcholinesterase (Homo sapiens) (UniProt P22303). Nature of the assay: Acetylcholinesterase (AChE) small molecule antagonists: colormetric cell-based qHTS assay (AID 1347395). Note: nearly all actives have a fitted effect of over 30% in size. Note: potency is the fitted concentration of half-maximal effect. Summed up:
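In this cell-based qHTS, attached SH-SY5Y cells were treated with test chemicals for 30 min, after which acetylthiocholine hydrolysis was followed by DTNB colour development over 90 min at 37 C.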
Background: In qHTS, concentration-response curves come from the screen itself.

The target is the same in assay [2]. Nature of the assay: Acetylcholinesterase (AChE) small molecule antagonists: enzyme-based qHTS assay (AID 1347397). Note: nearly all actives have a fitted effect of over 55% in size. Particulars: Potency: AChE enzyme activity inhibition; outcome: AChE enzyme activity inhibition. Summed up:
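Compound or DMSO vehicle was pin-transferred onto recombinant human AChE (50 mU/mL as dispensed) and left 30 min at room temperature. Acetylthiocholine with DTNB then started the reaction, read colorimetrically 10 min later.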

Assay [3] shares this target. Nature of the assay: Acetylcholinesterase (AChE) small molecule antagonists: fluorescence cell-based qHTS assay (AID 1347398). Note: nearly all actives have a fitted effect of over 50% in size. As to conditions: Potency: AChE activity; outcome: AChE activity. Summed up: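 Using neuroblastoma SH-SY5Y cells as the enzyme source, test chemicals are preincubated 30 min at 37 C; AChE-driven acetylthiocholine cleavage is then quantified by thiocholine-dependent Thiolite Green fluorescence after 40 min at room temperature.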

Assay [4] shares this target. Nature of the assay: Acetylcholinesterase (AChE) small molecule antagonists: enzyme-based qHTS assay with human liver microsomes (AID 1347399). Note: nearly all actives have a fitted effect of over 60% in size. Particulars: Potency: qHTS inhibition; outcome: qHTS inhibition. Summed up:
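Recombinant human AChE (50 mU/mL in the enzyme mix) and human liver microsomes (0.25 mg/mL final) were preincubated with compound and NADPH (0.25 mg/mL final) for 30 min at 37 C. Acetylthiocholine/DTNB was then added; thiocholine was read colorimetrically after 10 min at room temperature.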

Acetylcholinesterase (Homo sapiens), sequence (P22303 whole entry, looked up): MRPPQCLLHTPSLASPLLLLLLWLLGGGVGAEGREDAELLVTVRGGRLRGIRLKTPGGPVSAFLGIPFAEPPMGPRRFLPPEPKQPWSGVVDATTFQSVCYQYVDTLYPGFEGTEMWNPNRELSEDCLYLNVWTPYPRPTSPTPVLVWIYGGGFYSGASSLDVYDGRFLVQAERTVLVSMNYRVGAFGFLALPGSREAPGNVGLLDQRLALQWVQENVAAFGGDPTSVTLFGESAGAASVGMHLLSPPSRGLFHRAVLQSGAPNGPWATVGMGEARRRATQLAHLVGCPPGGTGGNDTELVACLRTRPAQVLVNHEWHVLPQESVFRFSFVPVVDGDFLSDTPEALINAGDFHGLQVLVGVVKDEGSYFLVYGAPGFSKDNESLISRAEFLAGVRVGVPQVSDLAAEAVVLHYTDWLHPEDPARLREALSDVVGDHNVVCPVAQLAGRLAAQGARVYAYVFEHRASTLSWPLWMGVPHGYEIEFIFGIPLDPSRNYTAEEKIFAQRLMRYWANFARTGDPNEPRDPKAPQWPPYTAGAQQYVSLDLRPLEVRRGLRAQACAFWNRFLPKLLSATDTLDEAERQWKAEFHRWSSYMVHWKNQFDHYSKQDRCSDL

As for `CCOC(=O)NCCOc1ccc(Oc2ccccc2)cc1`, the Potency entry in assay [1], in assay [2], in assay [3] and in assay [4] was “inactive” each time.

In the case of `CNS(=O)(=O)CCc1ccc2[nH]cc(C3CCN(C)CC3)c2c1`, the Potency result in assay [1], in assay [2], in assay [3] and in assay [4] was “inactive” throughout.

With `Cc1ccnc2c1NC(=O)c1cccnc1N2C1CC1`, the Potency result in assay [1], in assay [2], in assay [3] and in assay [4] was “inactive” throughout.

On to `Nc1c(S(=O)(=O)O)cc(Br)c2c1C(=O)c1ccccc1C2=O`, for which the Potency result in assay [1], in assay [2], in assay [3] and in assay [4] was “inactive” in each case.

Consider `O=C(O)CCc1nc2ccccc2[nH]1`, for which the Potency result in assay [1], in assay [2], in assay [3] and in assay [4] was “inactive” throughout.

Turning to `CC(C)(C)c1cc(/C=C2\SC(=N)NC2=O)cc(C(C)(C)C)c1O`, the outcome in assay [1], in assay [2], in assay [3] and in assay [4] was inactive.

As for `CCCCCCCCOc1ccc(C(=O)O)cc1`, the Potency result in assay [1], in assay [2], in assay [3] and in assay [4] was “inactive” throughout.

As to `O=C(NO)c1ccccc1`, the Potency entry in assay [1], in assay [2], in assay [3] and in assay [4] was “inactive” throughout.

Regarding `COc1ccccc1C=O`, the Potency entry in assay [1], in assay [2], in assay [3] and in assay [4] was “inactive” each time.

`CCOC(=O)CCCCCCCCC(=O)OCC`: the Potency result in assay [1], in assay [2], in assay [3] and in assay [4] was “inactive” in each case.

In the case of `Cc1ccc(C#N)cc1`, the Potency result in assay [1], in assay [2], in assay [3] and in assay [4] was “inactive” throughout.

In the case of `CCCCCC(N)=O`, the Potency result in assay [1], in assay [2], in assay [3] and in assay [4] was “inactive” each time.

For `CCCCCCCCCCCC(=O)OC`, the Potency result in assay [1], in assay [2], in assay [3] and in assay [4] was “inactive” in each case.

On to `CCC(CC)Nc1ccc(C)c(C)c1`, for which the Potency entry in assay [1], in assay [2], in assay [3] and in assay [4] was “inactive” throughout.

Take `Cn1c([N+](=O)[O-])cnc1COC(N)=O`: the Potency entry in assay [1], in assay [2], in assay [3] and in assay [4] was “inactive” in each case.

Regarding `CN(C)C=O`, the Potency entry in assay [1], in assay [2], in assay [3] and in assay [4] was “inactive” in each case.

In the case of `C[C@]12C=CC(=O)C=C1CC[C@@H]1[C@@H]2C(=O)C[C@@]2(C)[C@H]1CC[C@]2(O)C(=O)CO`, the Potency entry in assay [1], in assay [2], in assay [3] and in assay [4] was “inactive” each time.

Turning to `CCCNCCC`, the Potency result in assay [1], in assay [2], in assay [3] and in assay [4] was “inactive” in each case.

Turning to `Cc1cccc2sc(N)nc12`, the Potency result in assay [1], in assay [2], in assay [3] and in assay [4] was “inactive” throughout.

`C/C=C(\C)C(=O)OCCC(C)CCC=C(C)C` (stereo not given): the Potency entry in assay [1], in assay [2], in assay [3] and in assay [4] was “inactive” throughout.

With `C=CC(=O)OCCOC(=O)C=C`, the Potency result in assay [1], in assay [2], in assay [3] and in assay [4] was “inactive” in each case.

Regarding `CN1[C@@H]2CC[C@H]1CC(OC(=O)c1c[nH]c3ccccc13)C2` (stereo not given in full), the Potency result in assay [1], in assay [2], in assay [3] and in assay [4] was “inactive” each time.

Regarding `Cc1cc(O)c(Cl)c(C)c1Cl`, the Potency result in assay [1], in assay [2], in assay [3] and in assay [4] was “inactive” in each case.

As to `C=C[Si](OCCOC)(OCCOC)OCCOC`, the Potency result in assay [1], in assay [2], in assay [3] and in assay [4] was “inactive” throughout.

Regarding `C=C(C)C(=O)OCC(CC)(COC(=O)C(=C)C)COC(=O)C(=C)C`, the Potency result in assay [1], in assay [2], in assay [3] and in assay [4] was “inactive” in each case.

As for `CC1CCC(CO)CC1` (stereo not given), the Potency entry in assay [1], in assay [2], in assay [3] and in assay [4] was “inactive” each time.

Regarding `O=S(=O)(O)c1ccc(O)c2ncccc12`, the Potency result in assay [1], in assay [2], in assay [3] and in assay [4] was “inactive” each time.

Take `CCCCCCCCCCC=CC1CC(=O)OC1=O` (stereo not given): the Potency entry in assay [1], in assay [2], in assay [3] and in assay [4] was “inactive” in each case.

`CNC(=O)c1ccccc1`: the Potency entry in assay [1], in assay [2], in assay [3] and in assay [4] was “inactive” each time.

Consider `C=C(C#N)C(=O)OCC`, for which the Potency result in assay [1], in assay [2], in assay [3] and in assay [4] was “inactive” throughout.

For the molecule `CC(C)OB(OC(C)C)OC(C)C`, the Potency entry in assay [1], in assay [2], in assay [3] and in assay [4] was “inactive” throughout.

Take `Cc1cn([C@H]2C[C@H](F)[C@@H](CO)O2)c(=O)[nH]c1=O`: the Potency entry in assay [1], in assay [2], in assay [3] and in assay [4] was “inactive” throughout.

On to `CCC(C)n1ncn(-c2ccc(N3CCN(c4ccc(OC[C@H]5CO[C@](Cn6cncn6)(c6ccc(Cl)cc6Cl)O5)cc4)CC3)cc2)c1=O` (stereo not given in full), for which the Potency entry in assay [1], in assay [2], in assay [3] and in assay [4] was “inactive” in each case.

As for `CNS(=O)(=O)Cc1ccc2[nH]cc(CCN(C)C)c2c1`, the Potency entry in assay [1], in assay [2], in assay [3] and in assay [4] was “inactive” each time.

Consider `CCCCCCCCCCCCCCCC(=O)OC[C@H](O)[C@H]1OC(=O)C(O)=C1O`, for which the Potency result in assay [1], in assay [2], in assay [3] and in assay [4] was “inactive” throughout.

As to `CCCCOC(=O)CCCCCCCCC(=O)OCCCC`, the Potency entry in assay [1], in assay [2], in assay [3] and in assay [4] was “inactive” throughout.

For `CCC(=O)O[C@]1(C(=O)SCF)[C@H](C)C[C@H]2[C@@H]3C[C@H](F)C4=CC(=O)C=C[C@]4(C)[C@@]3(F)[C@@H](O)C[C@@]21C`, the Potency entry in assay [1], in assay [2], in assay [3] and in assay [4] was “inactive” throughout.

As to `CC(C)(c1ccccc1)c1ccccc1`, the Potency entry in assay [1], in assay [2], in assay [3] and in assay [4] was “inactive” in each case.

On to `N=c1ccn2c(n1)O[C@H]1[C@H](O)[C@@H](CO)O[C@H]12`, for which the Potency result in assay [1], in assay [2], in assay [3] and in assay [4] was “inactive” each time.

In the case of `CCCCC/C(=C\c1ccccc1)CO`, the Potency entry in assay [1], in assay [2], in assay [3] and in assay [4] was “inactive” in each case.

`COc1cc(C(=S)N2CCOCC2)ccc1O`: the Potency result in assay [1], in assay [2], in assay [3] and in assay [4] was “inactive” in each case.

As to `CC(O)C(=O)O` (stereo not given), the Potency entry in assay [1], in assay [2], in assay [3] and in assay [4] was “inactive” in each case.

Take `CN1CC(=O)NC1=N`: the Potency result in assay [1], in assay [2], in assay [3] and in assay [4] was “inactive” each time.

`CCC1(c2ccccc2)C(=O)NCNC1=O`: the Potency result in assay [1], in assay [2], in assay [3] and in assay [4] was “inactive” throughout.

For the molecule `CC(C)(C)CC(C)(C)c1ccc(O)c(Cc2ccc(Cl)cc2Cl)c1`, the Potency entry in assay [1], in assay [2], in assay [3] and in assay [4] was “inactive” each time.

Consider `CCC(=O)O[C@H]1[C@H](O[C@@H]2[C@@H](C)[C@H](O[C@H]3C[C@@](C)(OC)[C@@H](O)[C@H](C)O3)[C@@H](C)C(=O)O[C@H](CC)[C@@](C)(O)[C@H](O)[C@@H](C)C(=O)[C@H](C)C[C@@]2(C)O)O[C@H](C)C[C@@H]1N(C)C`, for which the Potency result in assay [1], in assay [2], in assay [3] and in assay [4] was “inactive” in each case.

`O=c1c(O)c(-c2ccc(O)c(O)c2)oc2cc(O)cc(O)c12`: the Potency result in assay [1], in assay [2], in assay [3] and in assay [4] was “inactive” each time.

As to `O=C(O)Cc1cccc2ccccc12`, the Potency entry in assay [1], in assay [2], in assay [3] and in assay [4] was “inactive” in each case.

Turning to `CCCCC/C(C=O)=C\c1ccccc1`, the Potency entry in assay [1], in assay [2], in assay [3] and in assay [4] was “inactive” throughout.

Take `CN(C)CCN1CCOCC1`: the Potency entry in assay [1], in assay [2], in assay [3] and in assay [4] was “inactive” throughout.

Take `O=C1OC2(c3ccccc31)c1ccc(O)c(Br)c1Oc1c2ccc(O)c1Br`: the Potency result in assay [1], in assay [2], in assay [3] and in assay [4] was “inactive” each time.

With `C=CCCCCCCCCC(=O)O`, the Potency entry in assay [1], in assay [2], in assay [3] and in assay [4] was “inactive” throughout.

For `CCCCCCC(C)(C)S`, the Potency result in assay [1], in assay [2], in assay [3] and in assay [4] was “inactive” throughout.

As to `CC(=O)O[C@@H]1CC2C3CCc4cc(OC(=O)c5ccccc5)ccc4C3CCC2(C)[C@H]1OC(C)=O` (stereo not given in full), the Potency result in assay [1], in assay [2], in assay [3] and in assay [4] was “inactive” each time.

`CCOC(=O)C(=O)CCc1ccccc1`: the Potency result in assay [1], in assay [2], in assay [3] and in assay [4] was “inactive” each time.

Turning to `N=C(N)N`, the Potency entry in assay [1], in assay [2], in assay [3] and in assay [4] was “inactive” throughout.

Turning to `CCCCOC(=O)COc1ccc(Cl)cc1Cl`, the Potency entry in assay [1], in assay [2], in assay [3] and in assay [4] was “inactive” throughout.

`COc1ccc([C@@H]2Sc3ccccc3N(CCN(C)C)C(=O)[C@@H]2OC(C)=O)cc1`: the Potency entry in assay [1], in assay [2], in assay [3] and in assay [4] was “inactive” each time.

In the case of `CC(=O)CCC(C)C`, the Potency result in assay [1], in assay [2], in assay [3] and in assay [4] was “inactive” throughout.

With `COc1cccc2c1C(=O)c1c(O)c3c(c(O)c1C2=O)C[C@@](O)(C(=O)CO)C[C@@H]3O[C@H]1C[C@H](N)[C@H](O)[C@H](C)O1`, in assay [1], the Potency is 8.71 µM (active). The Potency entry in assay [2], in assay [3] and in assay [4] was “inactive” in each case.
